According to PubChem BioAssay (NCATS):
Results filed as inconclusive are left out. Entries that show only a call come without a potency. The source made the active and inactive calls. Unless noted, calls follow the shape of the dose curve; as a rule, active = well fitted inhibition curve with a large enough effect; inconclusive = small, poorly fitted or top-dose-only effect; inactive = flat fitted curve, though single readings scatter. Residues, ends and D or L forms follow the SMILES beside them. *: point of attachment. Cbz = O=C(OCc1ccccc1)*

Molecular target: Phenylethanolamine N-methyltransferase (Homo sapiens) (UniProt P11086)
Test: Confirmatory Screen for Target Class Profiling of Small Molecule Inhibitors of Methyltransferases (AID 1745852)
Settings: MTase-Glo luminescence, SAH detection, recombinant enzyme; measured here: PNMT max response; stronger effect = lower value

Phenylethanolamine N-methyltransferase (Homo sapiens), sequence (P11086 whole entry, looked up): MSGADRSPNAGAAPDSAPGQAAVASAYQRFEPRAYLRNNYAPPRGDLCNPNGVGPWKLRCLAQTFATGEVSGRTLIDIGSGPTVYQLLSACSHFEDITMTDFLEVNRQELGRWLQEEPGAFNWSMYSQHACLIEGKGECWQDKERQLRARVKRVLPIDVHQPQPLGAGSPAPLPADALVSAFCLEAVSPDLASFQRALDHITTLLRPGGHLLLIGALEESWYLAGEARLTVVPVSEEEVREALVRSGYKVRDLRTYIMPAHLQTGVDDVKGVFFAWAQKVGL

Compound | activity [%]
CCOC(=O)[C@@H](N)Cc1ccc(-c2cc(O[C@H](c3ccc(Cl)cc3-n3ccc(C)n3)C(F)(F)F)nc(N)n2)cc1 | -6.64
c1cc(N[C@@H]2CCNC2)nc(-c2cnc3ccc(-c4cn[nH]c4)cn23)c1 | -12.3
CCN(CC)Cc1ccc2cc(COC(=O)Nc3ccc(C(=O)NO)cc3)ccc2c1 | -6.29

Tested on: not listed separately
Test: NCATS anti-infectives library activity on the primary C. elegans qHTS viability assay (AID 1745855; calls by dose curve; also: potency is read from the fitted curve at half-maximal effect)
Settings: C. elegans worm area imaging, day 7; series mostly up to 41.8 µM
How it was run: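 Titration-based screen in worms: eggs hatched overnight in M9, L1 larvae fed TOP10 capsules in S medium with compound, incubated 21 °C for 7 days; fluorescent objects gated by size and intensity at days 0, 3 and 7.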

Compound | Potency
CN(C)c1ccc(C(=O)NCCCCCCC(=O)NO)cc1 | inactive
C[C@H](NC(=O)[C@@H](O)c1cc(F)cc(F)c1)C(=O)N[C@@H]1C(=O)N(C)c2ccccc2-c2ccccc21 | 365 nM (active)
CC(C)C[C@@H](C=O)NC(=O)[C@H](CC(C)C)NC(=O)[C@H](CC(C)C)NC(=O)OCc1ccccc1 (Cbz-Leu-Leu-Leu-aldehyde) | inactive
CC(C)C[C@H](NC(=O)[C@@H](NC(=O)c1cccc(-c2ccccc2)n1)[C@@H](C)O)B(O)O | 2050 nM (active)

Molecular target: Glutathione peroxidase 1 (Homo sapiens) (UniProt P07203)
Test: Primary qHTS Assay for Inhibitors of Recombinant Selenoprotein Glutathione Peroxidase 1 (GPX1) (AID 1845191); also: nearly all actives have a fitted effect of over 65% in size
Settings: recombinant GPX1, GR-coupled NADPH fluorescence, 15 min; series mostly up to 48.8 µM
How it was run: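 NADPH consumption tracked by fluorescence at 340/450 nm between t=0 and t=15 min, room temperature. Final mix: 10 nM GPX1, 100 nM glutathione reductase, 1 mM GSH, 0.5 mM NADPH, 0.5 mM cumene hydroperoxide, 0.01% BSA; 30 min compound–enzyme preincubation.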

Glutathione peroxidase 1 (Homo sapiens), sequence (P07203 whole entry, looked up): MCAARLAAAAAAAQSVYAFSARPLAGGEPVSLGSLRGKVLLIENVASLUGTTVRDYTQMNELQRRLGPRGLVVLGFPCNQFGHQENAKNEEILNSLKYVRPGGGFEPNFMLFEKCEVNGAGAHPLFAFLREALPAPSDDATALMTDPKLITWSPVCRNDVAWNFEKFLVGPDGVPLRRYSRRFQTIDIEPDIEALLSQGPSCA

Compound | Potency
Cc1noc(-c2ccc(CSCCC(=O)O)cc2)c1NC(=O)OC(C)c1ccccc1Cl (centres undefined) | inactive
COc1cc(O)c2c(c1)C1OC1C[C@H](O)[C@H](O)C(=O)C=CC[C@H](C)OC2=O (some centres undefined) | inactive
CN(C)c1ccc(C(=O)NCCCCCCC(=O)NO)cc1 | inactive
CCCCCCCCCCCCCCCC(=O)OC[C@@H](NC(=O)C(Cl)Cl)[C@H](O)c1ccc([N+](=O)[O-])cc1 | inactive
COc1ccc(C[C@@H](C)[C@@H](C)Cc2ccc(OC)c(OC)c2)cc1OC | inactive
Cc1ccccc1C(=O)Nc1ccc(C(=O)N2CCCC(O)c3cc(Cl)ccc32)c(C)c1 (centres undefined) | inactive
Oc1cc2c(cc1O)C1c3ccc(O)c(O)c3OCC1(O)C2 (centres undefined) | inactive
C=Cc1c(C)c2cc3nc(cc4[nH]c(cc5nc(cc1[nH]2)C(C)=C5CCC(=O)O)c(CCC(=O)OC)c4C)[C@@]1(C)C3=CC=C(C(=O)OC)[C@H]1C(=O)OC | inactive
Cc1ccc(-n2[nH]c(C)c(N=Nc3cccc(-c4cccc(C(=O)O)c4)c3O)c2=O)cc1C | inactive
C=C(C)[C@@H]1CC[C@]2(C(=O)O)CC[C@]3(C)[C@H](CC[C@@H]4[C@@]5(C)CC[C@H](O)C(C)(C)[C@@H]5CC[C@]43C)[C@@H]12 | inactive
Cc1cncc2cccc(S(=O)(=O)N3CCCN(C(=O)CN)C[C@@H]3C)c12 | inactive
N[C@H]1CN(c2c(F)cc3c(=O)c(C(=O)O)cn(C4C[C@@H]4F)c3c2Cl)CC12CC2 (some centres undefined) | inactive
O=C(O)CCCCCC(=O)NN=C1CCCC1 | inactive
Cn1cnc2c(F)c(Nc3ccc(Br)cc3F)c(C(=O)NOCCO)cc21 | inactive
NC1=N[C@H]2[C@H](CS[C@H]2CCCCC(=O)O)N1 | inactive
C=CC(=O)N1CCc2ccc(-n3c(=O)ccc4cnc5ccc(-c6cnn(C)c6)cc5c43)cc21 | inactive
CCc1c(O)cc(O)c(C(=O)c2ccc(OCCN3CCOCC3)c(OC)c2)c1CC(=O)N(CCOC)CCOC | inactive
C[C@H](NC(=O)[C@@H](O)c1cc(F)cc(F)c1)C(=O)N[C@@H]1C(=O)N(C)c2ccccc2-c2ccccc21 | inactive
CCOC(=O)[C@@H](N)Cc1ccc(-c2cc(O[C@H](c3ccc(Cl)cc3-n3ccc(C)n3)C(F)(F)F)nc(N)n2)cc1 | inactive
c1cc(N[C@@H]2CCNC2)nc(-c2cnc3ccc(-c4cn[nH]c4)cn23)c1 | inactive
CC(C)C[C@@H](C=O)NC(=O)[C@H](CC(C)C)NC(=O)[C@H](CC(C)C)NC(=O)OCc1ccccc1 (Cbz-Leu-Leu-Leu-aldehyde) | inactive
Cc1ncc(-c2ccnc(Nc3ccc(S(C)(=O)=O)cc3)n2)n1C(C)C | inactive
COc1cc(C[C@@H](CO)[C@H](CO)Cc2ccc(O)c(OC)c2)ccc1O | inactive
CCN(CC)Cc1ccc2cc(COC(=O)Nc3ccc(C(=O)NO)cc3)ccc2c1 | inactive
O=C(Nc1ccc(Oc2ccnc3[nH]ccc23)c(F)c1)c1cccn(-c2ccc(F)cc2)c1=O | inactive
CC(C)C[C@H](NC(=O)[C@@H](NC(=O)c1cccc(-c2ccccc2)n1)[C@@H](C)O)B(O)O | inactive
Cn1cc(-c2ccc3ncc(Cc4ccc5ncccc5c4)n3n2)cn1 | inactive
